An excerpt weighted towards active compounds, which were near 1.8% of everything screened.
Granule exo inh: LAMP-1 surface exposure blockers, TALL-104 cells – cell-based, flow cytometry, MLPCN library, primary screen. inhibition, % at 10 µM. actives 0.66% (n = 360,000). TALL-104 LAMP-1 surface exposure; cells stimulated with thapsigargin and PMA. AID 651702, 2012;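 active = inhibition above about 55%, limit read from the data; inconclusive = no clear call, values can overlap the other calls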
Myeloid diff 2: induction of myeloid progenitor differentiation, primary screen, cell-based, flow cytometry, MLPCN library | ER-HoxA9 myeloid progenitors, lysozyme-GFP differentiation | actives 1% (n = 360,000) | calls only at 10 µM;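 active = normalized GFP-positive differentiation at or above the plate's own cutoff, the solvent-only control mean plus 3 SD; inconclusive = no clear call, values can overlap the other calls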;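 note: cells exposed to compound for four days before flow analysis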
ABCB6 inh MLPCN: ABCB6 transporter inhibitors, primary screen, K562-ABCB6 cells, flow cytometry, MLPCN library; ATP-binding cassette sub-family B member 6 (Homo sapiens), Q9NP58; K562-ABCB6 porphyrin accumulation, 1 h; hits give low values; fluorescence ratio to DMSO, % at 10 µM; actives 0.19% (n = 360,000); AID 602162, 2011;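 active = fluorescence ratio to DMSO below 75%, the collection mean minus 3 SD; inconclusive = too few cells collected in the well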;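 note: signal is porphyrin accumulated inside mitochondria; 100% equals median channel fluorescence of DMSO control wells; lower ratio means ABCB6 inhibition with less porphyrin fluorescence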
Target sequence (Q9NP58 whole entry, looked up): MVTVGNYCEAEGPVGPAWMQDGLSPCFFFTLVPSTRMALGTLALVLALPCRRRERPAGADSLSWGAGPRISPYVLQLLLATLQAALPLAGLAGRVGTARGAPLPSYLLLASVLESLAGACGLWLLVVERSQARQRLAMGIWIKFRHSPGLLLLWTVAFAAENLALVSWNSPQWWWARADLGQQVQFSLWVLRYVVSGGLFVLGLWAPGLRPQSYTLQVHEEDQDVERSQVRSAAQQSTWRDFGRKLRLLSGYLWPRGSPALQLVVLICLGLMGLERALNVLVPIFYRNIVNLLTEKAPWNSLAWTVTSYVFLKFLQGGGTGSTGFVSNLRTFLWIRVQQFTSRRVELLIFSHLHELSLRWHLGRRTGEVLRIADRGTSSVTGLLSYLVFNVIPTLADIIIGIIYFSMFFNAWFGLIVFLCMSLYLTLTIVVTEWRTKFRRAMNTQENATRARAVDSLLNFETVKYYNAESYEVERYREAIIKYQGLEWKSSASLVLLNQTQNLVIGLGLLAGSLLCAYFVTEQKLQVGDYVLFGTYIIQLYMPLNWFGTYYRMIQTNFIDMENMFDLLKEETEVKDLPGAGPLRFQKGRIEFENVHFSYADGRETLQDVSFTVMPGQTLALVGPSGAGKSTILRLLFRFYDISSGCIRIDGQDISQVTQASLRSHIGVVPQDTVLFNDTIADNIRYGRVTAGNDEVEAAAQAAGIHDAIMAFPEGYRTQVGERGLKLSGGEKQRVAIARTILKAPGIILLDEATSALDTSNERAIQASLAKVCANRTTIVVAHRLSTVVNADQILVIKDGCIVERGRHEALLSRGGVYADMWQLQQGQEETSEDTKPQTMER
An asterisk follows results filed as active; i = inactive; ? = inconclusive; . = not tested or not shown; + = active, no number.

SMILES | Granule exo inh | Myeloid diff 2 | ABCB6 inh MLPCN
COc1cc(/C=c2\sc3n(c2=O)C(c2ccccc2)C(c2ccccc2)=NN=3)ccc1O (centres undefined) | 1.1 | + | 120.0
COc1cc(/C=C(\C#N)C(=O)c2ccc(O)c(O)c2)cc(I)c1O | 3.7 | + | 106.0
Cc1ccc(Cl)cc1N1CCN(Cc2nc3c(c(=O)[nH]c(=O)n3C)n2Cc2ccccc2F)CC1 | 2.4 | i | 94.0
CCOC(=O)c1c(NC(=O)COc2cccc3c2CCN(C)C3=O)sc2c1CCC2 | -6.3 | + | 92.0
CC(=O)Nc1ccccc1C(F)(F)F | -5.9 | i | 99.0
CCCN(C(=O)c1nc2nc(C)cc(C)n2n1)c1c(N)n(Cc2ccccc2)c(=O)[nH]c1=O | 0.0 | i | 95.0
Cn1c(C(=O)NCCN2CCc3ccccc3C2)cc2c(=O)n(C)c3ccccc3c21 | -4.1 | i | 109.0
O=C(COC(=O)CN1C(=O)c2ccccc2C1=O)NC1CCCC1 | -5.0 | i | 98.0
Nc1nc2ccccc2[nH]1 | -2.5 | i | 98.0
Cc1cc(OCC(=O)N2CCc3ccccc3C2)c(C)cc1Br | 35.9 | i | 199.0
CCOC1=C2[C@H](c3ccccc3)N(S(=O)(=O)c3ccc(C)cc3)C(C(C)(C)C)[C@H]2n2c(=O)n(-c3ccccc3)c(=O)n2C1 (some centres undefined) | -0.9 | i | 99.0
CCn1c(SCC(=O)N/N=C(/C)c2ccncc2)nc2ccccc21 | 60.5* | i | 101.0
CCOC(=O)N1CCN(C(=O)COc2ccc(S(=O)(=O)NCc3ccccc3)cc2)CC1 | -0.5 | + | 100.0
CC(C)C(N)c1csc(Nc2ccc(C(=O)c3ccccc3)cc2)n1 (centres undefined) | 4.1 | i | 90.0
O=C(CSc1ccc(S(=O)(=O)N2CCCC2)cn1)Nc1ccc([N+](=O)[O-])cc1C(F)(F)F | -0.3 | i | 97.0
O=c1ccc(S(=O)(=O)N2CCCC2)c[nH]1 | 0.0 | i | 105.0
Cc1cccc(CN2C(=O)CSc3ccc(C(=O)NC4CC4)cc32)c1 | -11.0 | i | 101.0
COc1cc(NC(=O)Cn2cnc3c(NCc4ccccc4)ncnc32)cc(OC)c1OC | -2.5 | i | 95.0
COCCN(C(=O)COC(=O)CCOc1ccccc1C)c1c(N)n(Cc2ccccc2)c(=O)[nH]c1=O | -1.0 | i | 100.0
CCC(C)(C)NC(=O)CN(CC1CCCO1)C(=O)CNS(=O)(=O)c1ccccc1 (centres undefined) | -7.8 | i | 97.0
CCCCNc1nc2ccccc2n1CC(=O)Nc1c(C)cccc1CC | -1.7 | i | 97.0
COC(=O)c1cc(OC)c(OC)cc1NC(=O)c1c(-c2ccccc2)noc1C | 7.1 | + | 108.0
COc1cc(NC(=O)c2ccc(C)cc2)ccc1NC(=O)c1cc2ccccc2o1 | -5.9 | + | 108.0
CSc1cccc(NC(=O)c2sc3nc4n(c(=O)c3c2C)CCC4)c1 | -3.2 | i | 93.0
COc1ccc(C(=O)Nc2ccc(S(=O)(=O)N3CCOCC3)cc2)cc1[N+](=O)[O-] | -1.0 | i | 101.0
SMILES | Granule exo inh | Myeloid diff 2 | ABCB6 inh MLPCN
COc1ccc(/C=C/c2nc(-c3ccccc3O)n[nH]2)cc1OC | 64.6* | i | 94.0
O=C(Nc1ccc(Cl)cc1)C(Cl)C(=O)c1ccccc1 (centres undefined) | 96.1* | i | 98.0
COc1ccccc1C(=O)Nc1nc(-c2ccc(S(=O)(=O)N3CCOCC3)cc2)cs1 | 64.9* | i | 90.0
N#CCCn1cc(C(N)=O)c(-c2ccc3ccccc3c2)n1 | -4.2 | i | 107.0
CCN1CCN(c2cc(C)c3cc(NC(=S)N4CCN(c5ccccc5)CC4)ccc3n2)CC1 | 56.4* | ? | 96.0
CCN(CC)c1ccc2cc(-c3nnc(-c4ccccc4)o3)c(=O)oc2c1 | -4.0 | + | 329.0
CCNC(=S)N(Cc1ccccc1)Cc1nc2ccccc2c(=O)[nH]1 | -3.7 | i | 100.0
CCCCCCN1C[C@@H](O)[C@H](n2cc(C3CC3)nn2)C[C@@H]1c1ccc(Cl)cc1 | 1.2 | i | 94.0
COc1ccc(C=C(C#N)C(=O)c2ccccc2)cc1 | -5.1 | i | 99.0
CCCCOc1ccc(C(=O)NCC(=O)NC2CCN(Cc3ccccc3)CC2)cc1 | 2.8 | i | 90.0
CO/N=C\CC(=O)Nc1ccc(F)cc1 | -3.4 | i | 99.0
CNC(=S)NN=C(C)CCCC(C)=NNC(=S)NC | -8.1 | . | 94.0
CN(C)CCNC(=O)/C(=C/c1ccc(-c2ccc(Cl)cc2Cl)o1)NC(=O)c1ccccc1 | 28.0 | + | 96.0
COc1ccc(CN2CCN(C(=O)CCC(=O)Nc3nnc(C4CCCCC4)s3)CC2)cc1F | 7.9 | + | 84.0
COc1ccc(-n2nc(C(=O)c3cccs3)cc(-c3nc4ccccc4[nH]3)c2=N)cc1 | 22.5 | + | 98.0
COc1ccc(/C=C/C=C2\NC(=S)NC2=O)cc1 | 57.9* | + | 103.0
CNC(=O)COC(=O)c1cc(SC)ccc1Cl | 3.3 | + | 102.0
O=C(Nc1ccccc1-c1nc2ccccc2[nH]1)c1ccc(N2C(=O)CCC2=O)cc1 | 6.7 | + | 146.0
COc1cc(/C=C/C(=O)OCC(=O)Nc2cc(C(F)(F)F)ccc2N2CCOCC2)ccc1O | 1.6 | i | 95.0
Nn1c(SCC(=O)NCCC2=CCCCC2)nnc1-c1cccnc1 | 14.9 | i | 91.0
COc1ccc(C(=O)Nc2cc(C)nn2-c2ccc(C)cc2)cc1 | -5.1 | i | 97.0
COCCNC(=O)C(c1cccc(OC)c1)N(C(=O)Cn1nnc2ccccc21)c1cccnc1 (centres undefined) | -1.6 | i | 91.0
CCC(c1nnnn1-c1ccc2c(c1)OCCO2)N1CCN(c2ccc(C(F)(F)F)cc2[N+](=O)[O-])CC1 (centres undefined) | -1.2 | i | 95.0
Cc1cccc(Nc2ccccc2C(=O)OCC(=O)NCc2ccco2)c1C | -9.5 | i | 95.0
CC1Cc2cc(-c3csc(NC(=O)Cc4ccccc4)n3)ccc2N1S(C)(=O)=O (centres undefined) | 4.3 | + | 106.0
SMILES | Granule exo inh | Myeloid diff 2 | ABCB6 inh MLPCN
O=C1C(c2ccccc2)C2C=CC(C2)N1O (centres undefined) | -4.1 | i | 98.0
CCCc1c(C(=O)N/N=C/C2CC=CCC2)nnn1-c1nonc1N (centres undefined) | 0.3 | i | 90.0
CCOC(=O)C1CCN(S(=O)(=O)c2c(C(=O)N3CCCCC3)c(C)n(C)c2C)CC1 | 0.0 | i | 92.0
CC(Cc1c[nH]c2ccccc12)NC(=O)OCCCl (centres undefined) | -3.4 | + | 91.0
COc1ccc(C2NCCc3c2[nH]c2ccccc32)cc1COc1ccc(F)cc1 (centres undefined) | 28.6 | + | 106.0
COC(=O)Nc1ccc(SCC(=O)c2cccc([N+](=O)[O-])c2)cc1 | 9.4 | i | 86.0
Cc1ccc([C@H]2C[C@H](n3cc(C4CC4)nn3)[C@@H](O)CN2C(=O)c2cccs2)cc1 | -5.2 | i | 106.0
CC(C)Cn1c(N)c(C(=O)NCC2CCCO2)c2nc3ccccc3nc21 (centres undefined) | 3.4 | + | 106.0

Screens deposited in PubChem by NMMLSC.
